Results on 2 compounds are retold here after PubChem BioAssay AID953 (National Center for Advancing Translational Sciences (NCATS), 2007).

The assay in a line: Confirmation Concentration-Response Assay for Agonists of the Thyroid Stimulating Hormone Receptor: Activators of Intracellular cAMP Concentrations in Parental HEK 293. Particulars: parental HEK293 CNG biosensor, cAMP membrane potential fluorescence; series mostly up to 32.9 µM. From the text: NIH Chemical Genomics Center [NCGC] NIH Molecular Libraries Screening Centers Network [MLSCN] MLSCN Grant: 1 X01 MH080680-01 PI Name: Dr. Marvin Gershengorn NCGC Assay Overview: This cell based assay utilized a cyclic nucleotide gated ion channel (CNG) as a biosensor for cAMP induction. HEK 293 cells stably expressing the modified CNG were purchased from BD biosciences (http://www.atto.com/products/actone/features_benefits.shtml) . Stimulation of cAMP production causes the CNG to open and subsequent membrane depolarization to occur. A fluorescent membrane potential dye (BD biosciences) was utilized to detect cAMP stimulation in cells. The cells were maintained in DMEM medium (Invitrogen) containing 10 % FBS (Hyclone), 100 units/ml Penicillin, 100 ug/ml Streptomycin (Invitrogen), and 250 ug/ml Geneticin (Invitrogen) and 1 ug/ml Puromycin (Invitrogen) at 37C in 5% CO2. […]
NCGC Assay Protocol Summary: High Throughput Screening. […] 23 nl/well compound or control was then added to the assay plates, which were incubated for additional 30 min before reading a Envision fluorescence plate reader (Perkin Elmer) in bottom-read mode for fluorescence intensity (emission at 590 nm). Keywords: cAMP, CNG Ion Channel, quantitative high throughput screening, qHTS, HTS, probe identification, CNG, cAMP, cyclic nucleotide gated ion channel PubChem

Some of the results follow. Inconclusive results are not listed. Calls of active or inactive are those of the source. Calls come from the whole dose curve; as a rule, active = well fitted curve in the direction sought with a large enough effect; inconclusive = small, poorly fitted or top-dose-only effect, or effect the other way, or another doubt; inactive = no such curve, though single readings can be large or run the other way.

In the case of `CCOC(=O)C1=C(C)OC(N)=C(C(=O)OC)C12C(=O)Nc1ccc(Br)cc12` (configuration not stated), the outcome was inactive.

Consider `C=CCN1C(=O)C2(C(C(=O)OCC)=C(N)Oc3c2c(=O)oc2ccccc32)c2ccccc21` (configuration not stated), for which the result was inactive.
